# Values joined by “and” are separate entries in the source; they are usually repeats but may differ in a detail not shown here. Identical values can stand only once. Counter-ions that a name gives are not always drawn. The whole screen tested about 5,800 compounds, of which about 620 (11%) showed activity. For the sample, actives were picked, then their nearest neighbours and some compounds at random. A number with no mark means an inactive call.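 Rule for the calls: active = score above a cut-off or among the top three wells of a plate; in these data no inactive exceeds 0.85.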
# Tested on: primary human hepatic stellate cells (donor 1)
# Experiment: scaled lipid accumulation score (0 = DMSO-like, 1 = nortriptyline-like); higher = stronger HSC inactivation (lipid re-accumulation), active = hit call of the paper
# Conditions: 48 h
# Procedure: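 Primary lipid accumulation screen in primary human hepatic stellate cell myofibroblasts (donor 1, passage 8) in 384-well plates. 100 nL of library compound was pin-transferred into 30 µL medium in duplicate, and cells were treated for 48 h. The 'Scaled' score combines distance from plate baseline, toxicity and reproducibility penalties, and is normalised to nortriptyline (positive) and DMSO (negative) controls on each plate. A hit is defined as scaled >0.85 or among the top 3 wells per plate.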
# [1] = library stock concentration: 3.33 mM
# [2] = library stock concentration: 10 mM
# [3] = library stock concentration: 1 mM
structure (smiles),measurement,setting,value
COc1ccc([C@@H]2CC(=O)c3c(O)cc(O[C@@H]4O[C@H](CO)[C@@H](O)[C@H](O)[C@H]4O[C@@H]4O[C@@H](C)[C@H](O)[C@@H](O)[C@H]4O)cc3O2)cc1O [Neohesperidin],scaled lipid accumulation score,[1],≤ 0
same,scaled lipid accumulation score,[2],0.039
C[C@H](NC(=O)/C(C#N)=C/c1cccc(Br)n1)c1ccccc1,scaled lipid accumulation score,[2],0.586
C[C@H](NC(=O)C(C#N)=Cc1cccc(Br)n1)c1ccccc1,scaled lipid accumulation score,[1],1.05 (active)
CCC[C@H](NC(=O)/C(C#N)=C/c1cccc(Br)n1)c1ccccc1 [Degrasyn (WP1130)],scaled lipid accumulation score,[1],0.369
same,scaled lipid accumulation score,[2],0.703
CC(=O)OCOC(=O)CN(CC(=O)OCOC(C)=O)c1ccccc1OCCOc1ccccc1N(CC(=O)OCOC(C)=O)CC(=O)OCOC(C)=O,scaled lipid accumulation score,[1],≤ -0.009
same,scaled lipid accumulation score,[2],0.697
CC(C)C[C@H](NC(=O)[C@H]1O[C@@H]1C(=O)O)C(=O)NCCCCN=C(N)N,scaled lipid accumulation score,[1],0.177
same,scaled lipid accumulation score,[2],≤ 0 and ≤ -0.07
C=C[C@@]1(C)C[C@@H](OC(=O)CS[C@@H]2C[C@H]3CC[C@@H](C2)N3C)[C@@]2(C)[C@@H]3C(=O)CC[C@@]3(CC[C@@H]2C)[C@@H](C)[C@@H]1O [Retapamulin],scaled lipid accumulation score,[2],0.947 (active)
C=C[C@]1(C)C[C@@H](OC(=O)CS[C@@H]2C[C@H]3CC[C@@H](C2)N3C)[C@]2(C)[C@H](C)CC[C@]3(CCC(=O)[C@H]32)[C@@H](C)[C@@H]1O [Retapamulin],scaled lipid accumulation score,[1],0.412
C=C[C@]1(C)C[C@@H](OC(=O)CSC(C)(C)CNC(=O)[C@H](N)C(C)C)[C@]2(C)[C@H](C)CC[C@]3(CCC(=O)[C@H]32)[C@@H](C)[C@@H]1O [Valnemulin HCl],scaled lipid accumulation score,[1],≤ 0
same,scaled lipid accumulation score,[2],0.491
Clc1ccc(C(c2ccc(Cl)cc2)[n+]2ccn(CC(OCc3ccc(Cl)cc3Cl)c3ccc(Cl)cc3Cl)c2)cc1 (stereo unspecified) [Calmidazolium chloride],scaled lipid accumulation score,[2],0.037
O=C(O)CCC(=O)O.O=C(O[C@H]1CN2CCC1CC2)N1CCc2ccccc2[C@@H]1c1ccccc1 [Solifenacin succinate],scaled lipid accumulation score,[2],1.3 (active)
O=C(O[C@H]1CN2CCC1CC2)N1CCc2ccccc2[C@@H]1c1ccccc1,scaled lipid accumulation score,[2],0.352
O=C(O[C@H]1CN2CCC1CC2)N1CCc2ccccc2[C@@H]1c1ccccc1 [Solifenacin succinate],scaled lipid accumulation score,[1],0.293
O=C(NCc1ccc(Cl)c(Cl)c1)O[C@H]1CCc2ccccc21,scaled lipid accumulation score,[3],0.061
CC/C=C\C/C=C\C/C=C\CCCCCCCC(=O)O [.alpha.-Linolenic Acid],scaled lipid accumulation score,[3],0.009
CC/C=C\C/C=C\C/C=C\CCCCCCCC(=O)O [Linolenic acid (18:3 n-3)],scaled lipid accumulation score,[3],≤ -0.021
CC(=O)O[C@H]1Cc2ccccc2N(C(N)=O)c2ccccc21,scaled lipid accumulation score,[2],≤ 0
CCCC[P+](CCCC)(CCCC)Cc1ccc(NC(=O)C(Cc2ccc3ccccc3c2)NC(=NC2CCCCC2)NC2CCCCC2)cc1 (stereo unspecified),scaled lipid accumulation score,[2],0.797
CNCc1ccc(-c2cc(-c3nc(-c4ccc(S(=O)(=O)C(C)C)cc4)cnc3N)on2)cc1 [listing 1 of 2 here],scaled lipid accumulation score,[1],1.12 (active)
CNCc1ccc(-c2cc(-c3nc(-c4ccc(S(=O)(=O)C(C)C)cc4)cnc3N)on2)cc1 [listing 2 of 2 here],scaled lipid accumulation score,[2],0.254
CCCCCCCC/C=C\CCCCCCCC(=O)OCC [Oleic Acid ethyl ester],scaled lipid accumulation score,[3],0.015
O=C(CO)N1CCC(c2n[nH]c(-c3ccc(Cl)cc3)c2-c2ccncn2)CC1,scaled lipid accumulation score,library stock concentration: 400 uM,≤ -0.005
same,scaled lipid accumulation score,library stock concentration: 2 mM,≤ -0.005
same,scaled lipid accumulation score,[2],≤ -0.005
Cl.O[C@H](CNC[C@@H](O)[C@H]1CCc2cc(F)ccc2O1)[C@@H]1CCc2cc(F)ccc2O1 [Nebivolol hydrochloride],scaled lipid accumulation score,[2],0.861 (active)
OC(CNCC(O)C1CCc2cc(F)ccc2O1)C1CCc2cc(F)ccc2O1 (stereo unspecified) [Nebivolol],scaled lipid accumulation score,[1],0.769
same,scaled lipid accumulation score,[2],≤ 0
CCCCCC(=O)/C=C/[C@@H]1[C@H](C/C=C\CCCC(=O)O)[C@H](O)C[C@H]1O [8-iso-15-keto Prostaglandin F2.beta.],scaled lipid accumulation score,[3],≤ 0
COC(=O)c1ccc(O)c2nc3c(C=O)c(O)cc(O)c3nc12 [Lomofungin],scaled lipid accumulation score,library stock concentration: 6.4 mM,≤ -0.006
Cn1cc(C(=O)OCC2CCN(CCNS(C)(=O)=O)CC2)c2ccccc21 [listing 1 of 2 here],scaled lipid accumulation score,[2],0.925 (active)
COc1[nH]c2ccc(F)cc2c1C(=O)OCC1CCN(CCNS(C)(=O)=O)CC1.NS(=O)(=O)O,scaled lipid accumulation score,[2],0.298
Cn1cc(C(=O)OCC2CCN(CCNS(C)(=O)=O)CC2)c2ccccc21 [listing 2 of 2 here],scaled lipid accumulation score,[2],0.41
C/C=C1\[C@H]2C=C(C)C[C@]1(N)c1ccc(=O)[nH]c1C2,scaled lipid accumulation score,[2],≤ 0
C/C=C1\[C@H]2C=C(C)C[C@]1(N)c1ccc(=O)[nH]c1C2 [(-)-Huperzine A],scaled lipid accumulation score,library stock concentration: 20.6 mM,0.185
CC(C)(C)C(=O)Nc1ccccc1 [N-Pivaloylaniline],scaled lipid accumulation score,[3],0.066
CC(C)=CCC/C(C)=C/CC/C(C)=C/CC[C@]1(C)CCc2cc(O)cc(C)c2O1 [.delta.-Tocotrienol],scaled lipid accumulation score,[3],≤ 0
